Common to all, as to test: yeast three-hybrid, YBZ-1, SC-Leu-His + 0.5 mM 3-AT, 4 days
What all share (conditions): tags: N-Gal4 AD-HA kept; label: inside an RPR1-promoter hybrid RNA with tandem MS2 sites; ssRNA

One test has as its target PUM1 PUF domain R3-VRC (Homo sapiens, UniProt Q14671 828-1176, C935V;Q939C). The gist of the method:
(§1)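 Each repeat of the Pumilio-1 PUF domain was randomized at its three base-contacting residues, and these libraries were co-expressed from a centromeric plasmid with matching RNA elements in strain YBZ-1. After four days on SC-Leu (input) or SC-Leu-His + 0.5 mM 3-AT (selection), the repeat regions were PCR-amplified and Illumina-sequenced. The interaction score compares variant frequency between input and selection as a log change, computed in log2 with a pseudocount of 1 for absent variants.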

A further test addresses PUM1 PUF domain R3-FWS (Homo sapiens, UniProt Q14671 828-1176, C935F;R936W;Q939S). The gist of the method: as §1
The next test concerns the target PUM1 PUF domain R4-MNV (Homo sapiens, UniProt Q14671 828-1176, N971M;H972N;Q975V). In short, it runs like this: as §1
Another test concerns the target PUM1 PUF domain R4-GPC (Homo sapiens, UniProt Q14671 828-1176, N971G;H972P;Q975C). The gist of the method: as §1
A further test has as its target PUM1 PUF domain R1-NWR (Homo sapiens, UniProt Q14671 828-1176, S863N;R864W;Q867R). In short, it runs like this:
as §1

Another test addresses PUM1 PUF domain R5-DYG (Homo sapiens, UniProt Q14671 828-1176, C1007D;R1008Y;Q1011G). The gist of the method:
as §1

In the next test the target is T1, PUM1 PUF domain R6-KFG (Homo sapiens, UniProt Q14671 828-1176, N1043K;Y1044F;Q1047G).
T1 sequence: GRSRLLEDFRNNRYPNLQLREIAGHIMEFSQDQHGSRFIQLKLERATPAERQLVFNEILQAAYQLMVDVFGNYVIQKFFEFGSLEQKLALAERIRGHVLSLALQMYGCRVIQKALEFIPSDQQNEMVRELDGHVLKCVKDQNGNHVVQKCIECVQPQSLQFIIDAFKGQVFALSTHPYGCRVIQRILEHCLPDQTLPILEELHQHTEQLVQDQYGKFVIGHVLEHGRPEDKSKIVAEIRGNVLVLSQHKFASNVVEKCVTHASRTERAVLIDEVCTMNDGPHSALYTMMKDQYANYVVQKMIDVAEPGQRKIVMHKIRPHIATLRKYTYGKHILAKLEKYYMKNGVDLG
The gist of the method:
as §1

In a further test the target is PUM1 PUF domain R3-IRC (Homo sapiens, UniProt Q14671 828-1176, C935I;Q939C). In short, it runs like this: as §1
The target in another test is PUM1 PUF domain R4-YFG (Homo sapiens, UniProt Q14671 828-1176, N971Y;H972F;Q975G). In short, it runs like this: as §1
The target of the next test is PUM1 PUF domain R8-PWK (Homo sapiens, UniProt Q14671 828-1176, N1122P;Y1123W;Q1126K). The gist of the method: as §1

Turning to “GGCUAGAACUAGUGGAUCCCCCGGCGCCCGGCGGCUCGAGCCCGGGUAAGUGUAAGUAGUCUGCAUGCCGCCGGGCGCCAUGCCUGCAGGUCGACUCUAGAAAACAUG”, the results for the binding signal with PUM1 PUF domain R3-VRC and in the test with PUM1 PUF domain R3-FWS were 0.33 log2 enrichment (interaction score) and 7.37 log2 enrichment (interaction score), respectively.
“GGCUAGAACUAGUGGAUCCCCCGGCGCCCGGCGGCUCGAGCCCGGGUAAGUGUACAUAGUCUGCAUGCCGCCGGGCGCCAUGCCUGCAGGUCGACUCUAGAAAACAUG”: the binding signal with PUM1 PUF domain R4-MNV is 0.87 log2 enrichment (interaction score); in the test with PUM1 PUF domain R4-GPC, 1.58 log2 enrichment (interaction score).
Regarding “GGCUAGAACUAGUGGAUCCCCCGGCGCCCGGCGGCUCGAGCCCGGGUAAGUGUAAUUAGUCUGCAUGCCGCCGGGCGCCAUGCCUGCAGGUCGACUCUAGAAAACAUG”, the binding signal with PUM1 PUF domain R3-FWS was 2.99 log2 enrichment (interaction score).
With “GGCUAGAACUAGUGGAUCCCCCGGCGCCCGGCGGCUCGAGCCCGGGUAAGUGUAAAUCGUCUGCAUGCCGCCGGGCGCCAUGCCUGCAGGUCGACUCUAGAAAACAUG”, in the test with PUM1 PUF domain R1-NWR, the binding signal is 6.94 log2 enrichment (interaction score).
Take “GGCUAGAACUAGUGGAUCCCCCGGCGCCCGGCGGCUCGAGCCCGGGUAAGUGUAAAUAGUCUGCAUGCCGCCGGGCGCCAUGCCUGCAGGUCGACUCUAGAAAACAUG”: the binding signal with PUM1 PUF domain R5-DYG is 3.86 log2 enrichment (interaction score); in the test with PUM1 PUF domain R3-VRC, 3.72 log2 enrichment (interaction score); with PUM1 PUF domain R6-KFG it was 3.39 log2 enrichment (interaction score); in the test with PUM1 PUF domain R3-IRC it was 2.81 log2 enrichment (interaction score); with PUM1 PUF domain R4-GPC, 4.57 log2 enrichment (interaction score); with PUM1 PUF domain R4-YFG, 2.07 log2 enrichment (interaction score). Besides, in the test with PUM1 PUF domain R3-FWS, the binding signal was 3.07 log2 enrichment (interaction score).
As for “GGCUAGAACUAGUGGAUCCCCCGGCGCCCGGCGGCUCGAGCCCGGGUAAGUGUAUAUAGUCUGCAUGCCGCCGGGCGCCAUGCCUGCAGGUCGACUCUAGAAAACAUG”, the binding signal with PUM1 PUF domain R4-MNV was 3.98 log2 enrichment (interaction score); with PUM1 PUF domain R4-GPC, 2.93 log2 enrichment (interaction score); with PUM1 PUF domain R4-YFG it was 3.63 log2 enrichment (interaction score).
For “GGCUAGAACUAGUGGAUCCCCCGGCGCCCGGCGGCUCGAGCCCGGGUAAGUGUCAAUAGUCUGCAUGCCGCCGGGCGCCAUGCCUGCAGGUCGACUCUAGAAAACAUG”, the binding signal with PUM1 PUF domain R5-DYG is 3.79 log2 enrichment (interaction score).
In the case of “GGCUAGAACUAGUGGAUCCCCCGGCGCCCGGCGGCUCGAGCCCGGGUAAGCGUAAAUAGUCUGCAUGCCGCCGGGCGCCAUGCCUGCAGGUCGACUCUAGAAAACAUG”, the binding signal with PUM1 PUF domain R8-PWK is 5.71 log2 enrichment (interaction score).
For the sequence “GGCUAGAACUAGUGGAUCCCCCGGCGCCCGGCGGCUCGAGCCCGGGUAAGUGUAAAUUGUCUGCAUGCCGCCGGGCGCCAUGCCUGCAGGUCGACUCUAGAAAACAUG”, the binding signal with PUM1 PUF domain R1-NWR is 4.99 log2 enrichment (interaction score).

These data come from PMC8384837, “Expanding the binding specificity for RNA recognition by a PUF domain”.
